# Assay results taken from the supplement of paper PMC10849652.
# The full data set covers some 7,900 targets. This sample favours those with a hit. About 0.6% of all pairs of compound and target were hits. Unmarked numbers belong to inactive results.
# Experiments:
# Experiment in all cases: log2 fold change, soluble protein after heating vs DMSO (PISA); higher = thermal stabilisation; K562 cells, 10 uM, 30 min; active = over 0.2 and 3.5 SD of the protein, either way, in both replicates (recomputed)
# [1] = compound: CC[C@@H]1C(=O)N(C)c2cnc(Nc3ccc(C(=O)NC4CCN(C)CC4)cc3OC)nc2N1C1CCCC1
# Summary of the method: (§1)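 For each measurement, 10 μM compound was applied for 30 min to K562 cells at 2×10^6 cells/mL. Aliquots were heated for 3 min across 48°C-58°C, pooled, and extracted in PBS with 0.5% NP-40 at 4°C; the supernatant after 21,000xg for 90 min was soluble protein. This was quantified by TMTpro 16plex LC-MS/MS with channel sums equalised, and thermal stability was reported relative to control samples from duplicates, on a log2 fold-change scale.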
# volasertib = compound: CC[C@@H]1C(=O)N(C)c2cnc(Nc3ccc(C(=O)N[C@H]4CC[C@H](N5CCN(CC6CC6)CC5)CC4)cc3OC)nc2N1C(C)C [volasertib]
# Summary of the method: as §1
# [2] = compound: CC[C@H](C)N1C=C(C2=C(C=C(C=C21)C3=CN=C(C=C3)N4CCNCC4)C(=O)NCC5=C(C=C(NC5=O)C)C)C
# Summary of the method: as §1
# epoxomicin = compound: CC[C@H](C)[C@@H](C(=O)N[C@@H]([C@@H](C)O)C(=O)N[C@@H](CC(C)C)C(=O)[C@]1(CO1)C)NC(=O)[C@H]([C@@H](C)CC)N(C)C(=O)C [epoxomicin]
# Summary of the method: as §1
# [3] = compound: CCn1c(C(=O)N(C2CC2)C2CC2)cc2c3c(ncn3C)c(Nc3cc(C)n(C)n3)nc21
# Summary of the method: as §1
# [4] = compound: CCn1cc(-c2ccnc3[nH]c(-c4cccc(CN(C)C)c4)cc23)c(-c2ccc(NC(=O)N(C)C)cc2)n1
# Summary of the method: as §1
# [5] = compound: CN(C)CC(=O)Nc1ccc2[nH]c(=O)c3ccccc3c2c1
# Summary of the method: as §1
# rosiglitazone = compound: CN(CCOC1=CC=C(C=C1)C[C@H]2C(=O)NC(=O)S2)C3=CC=CC=N3 (racemic) [rosiglitazone]
# Summary of the method: as §1
# [6] = compound: CN1C2=C(C3=C1C(=O)N(N=C3)CC4=CC(=CC=C4)N)SC(=C2)S(=O)C
# Summary of the method: as §1
# [7] = compound: CN1CCC(CNc2ccc3ncc(-c4cccc(OC(F)(F)F)c4)n3n2)CC1
# Summary of the method: as §1
# saracatinib = compound: CN1CCN(CCOc2cc(OC3CCOCC3)c3c(Nc4c(Cl)ccc5c4OCO5)ncnc3c2)CC1 [saracatinib]
# Summary of the method: as §1
# sotrastaurin = compound: CN1CCN(c2nc(C3=C(c4c[nH]c5ccccc45)C(=O)NC3=O)c3ccccc3n2)CC1 [sotrastaurin]
# Summary of the method: as §1
# alvocidib = compound: CN1CC[C@H](c2c(O)cc(O)c3c(=O)cc(-c4ccccc4Cl)oc23)[C@H](O)C1 [alvocidib]
# Summary of the method: as §1
# Tubastatin A = compound: CN1CCc2c(c3ccccc3n2Cc2ccc(C(=O)NO)cc2)C1 [Tubastatin A]
# Summary of the method: as §1
# [8] = compound: CNC(=O)C1=CC=CC=C1NC2=NC(=NC=C2Cl)NC3=C(C=C(C=C3)N4CCOCC4)OC
# Summary of the method: as §1
# defactinib = compound: CNC(=O)c1ccc(Nc2ncc(C(F)(F)F)c(NCc3nccnc3N(C)S(C)(=O)=O)n2)cc1 [defactinib]
# Summary of the method: as §1
# rucaparib = compound: CNCc1ccc(-c2[nH]c3cc(F)cc4c3c2CCNC4=O)cc1 [rucaparib]
# Summary of the method: as §1
# [9] = compound: CNc1nc(-c2ccc3c(N)n[nH]c3c2)cc(N2C[C@@H](C(=O)NC3CCCCC3)CC[C@H]2C)n1
# Summary of the method: as §1
# encorafenib = compound: COC(=O)N[C@@H](C)CNc1nccc(-c2cn(C(C)C)nc2-c2cc(Cl)cc(NS(C)(=O)=O)c2F)n1 [encorafenib]
# Summary of the method: as §1
# [10] = compound: COC(=O)[C@H](CCSC)NC(=O)C1=C(C=C(C=C1)NC[C@H](CS)N)C2=CC=CC=C2
# Summary of the method: as §1
# Chain of UniProt P32519 (P32519 whole entry, looked up): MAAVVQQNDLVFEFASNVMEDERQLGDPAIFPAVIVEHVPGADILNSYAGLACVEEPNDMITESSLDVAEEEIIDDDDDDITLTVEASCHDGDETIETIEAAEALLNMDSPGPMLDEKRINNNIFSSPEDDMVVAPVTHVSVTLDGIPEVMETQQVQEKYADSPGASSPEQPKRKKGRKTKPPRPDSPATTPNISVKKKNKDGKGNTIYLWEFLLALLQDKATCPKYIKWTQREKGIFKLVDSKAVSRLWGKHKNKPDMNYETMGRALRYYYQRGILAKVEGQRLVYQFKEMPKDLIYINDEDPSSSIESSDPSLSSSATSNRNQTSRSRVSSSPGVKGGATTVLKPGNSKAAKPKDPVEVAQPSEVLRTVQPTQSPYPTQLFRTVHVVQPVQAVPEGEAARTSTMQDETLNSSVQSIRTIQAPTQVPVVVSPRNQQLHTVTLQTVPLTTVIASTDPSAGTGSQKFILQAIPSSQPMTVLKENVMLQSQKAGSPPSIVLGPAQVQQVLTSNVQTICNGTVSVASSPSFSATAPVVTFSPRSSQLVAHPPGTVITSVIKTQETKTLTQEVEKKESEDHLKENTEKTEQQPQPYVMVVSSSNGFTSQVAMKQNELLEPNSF
# Chain of UniProt O75822 (O75822 whole entry, looked up): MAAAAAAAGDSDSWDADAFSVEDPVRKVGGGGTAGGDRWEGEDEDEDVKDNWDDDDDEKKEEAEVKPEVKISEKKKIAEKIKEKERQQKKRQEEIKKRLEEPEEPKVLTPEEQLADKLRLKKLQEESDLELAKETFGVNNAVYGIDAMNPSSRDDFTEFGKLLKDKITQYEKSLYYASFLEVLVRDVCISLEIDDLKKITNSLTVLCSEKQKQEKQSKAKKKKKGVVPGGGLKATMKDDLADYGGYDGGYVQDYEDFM
# Chain of UniProt Q96GQ7 (Q96GQ7 whole entry, looked up): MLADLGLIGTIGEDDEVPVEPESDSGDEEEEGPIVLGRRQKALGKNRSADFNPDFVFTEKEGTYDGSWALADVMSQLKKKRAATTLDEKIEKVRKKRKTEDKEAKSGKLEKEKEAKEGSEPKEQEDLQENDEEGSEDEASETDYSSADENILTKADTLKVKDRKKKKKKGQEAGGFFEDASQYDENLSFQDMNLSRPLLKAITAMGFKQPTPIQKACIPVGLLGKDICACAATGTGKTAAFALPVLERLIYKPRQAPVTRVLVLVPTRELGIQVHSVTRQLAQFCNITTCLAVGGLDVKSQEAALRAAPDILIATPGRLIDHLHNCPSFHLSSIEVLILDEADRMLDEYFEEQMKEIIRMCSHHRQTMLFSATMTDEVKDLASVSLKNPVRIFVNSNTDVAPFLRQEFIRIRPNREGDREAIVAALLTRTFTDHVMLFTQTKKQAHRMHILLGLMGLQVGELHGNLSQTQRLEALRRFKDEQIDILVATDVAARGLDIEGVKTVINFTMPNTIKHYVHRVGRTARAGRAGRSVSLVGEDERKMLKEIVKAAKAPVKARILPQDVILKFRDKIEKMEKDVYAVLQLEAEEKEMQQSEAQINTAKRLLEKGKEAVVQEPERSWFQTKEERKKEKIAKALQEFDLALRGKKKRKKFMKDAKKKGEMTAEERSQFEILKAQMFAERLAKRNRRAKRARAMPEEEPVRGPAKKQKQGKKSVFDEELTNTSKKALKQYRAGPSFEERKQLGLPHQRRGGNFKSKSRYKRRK
# Chain of UniProt Q15910 (Q15910 whole entry, looked up): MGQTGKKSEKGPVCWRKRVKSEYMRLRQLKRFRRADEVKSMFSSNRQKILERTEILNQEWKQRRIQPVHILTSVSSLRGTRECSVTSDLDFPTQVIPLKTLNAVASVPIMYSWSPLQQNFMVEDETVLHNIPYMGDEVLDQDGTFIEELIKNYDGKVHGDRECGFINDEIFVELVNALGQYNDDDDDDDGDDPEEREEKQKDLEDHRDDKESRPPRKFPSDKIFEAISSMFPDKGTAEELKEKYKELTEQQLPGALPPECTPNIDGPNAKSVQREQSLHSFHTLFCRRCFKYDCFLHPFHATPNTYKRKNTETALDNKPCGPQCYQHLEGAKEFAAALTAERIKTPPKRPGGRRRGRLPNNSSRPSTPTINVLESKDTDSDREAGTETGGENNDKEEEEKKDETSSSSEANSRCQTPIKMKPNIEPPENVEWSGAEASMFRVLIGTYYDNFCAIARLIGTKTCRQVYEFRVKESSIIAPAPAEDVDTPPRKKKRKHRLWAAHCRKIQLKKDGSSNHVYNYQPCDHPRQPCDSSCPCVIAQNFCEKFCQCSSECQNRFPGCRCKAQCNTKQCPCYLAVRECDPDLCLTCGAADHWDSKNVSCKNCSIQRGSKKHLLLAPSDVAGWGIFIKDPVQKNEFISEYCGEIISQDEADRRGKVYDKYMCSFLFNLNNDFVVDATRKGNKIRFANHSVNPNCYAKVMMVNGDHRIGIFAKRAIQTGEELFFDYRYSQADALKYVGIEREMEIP
# Chain of UniProt P29692 (P29692 whole entry, looked up): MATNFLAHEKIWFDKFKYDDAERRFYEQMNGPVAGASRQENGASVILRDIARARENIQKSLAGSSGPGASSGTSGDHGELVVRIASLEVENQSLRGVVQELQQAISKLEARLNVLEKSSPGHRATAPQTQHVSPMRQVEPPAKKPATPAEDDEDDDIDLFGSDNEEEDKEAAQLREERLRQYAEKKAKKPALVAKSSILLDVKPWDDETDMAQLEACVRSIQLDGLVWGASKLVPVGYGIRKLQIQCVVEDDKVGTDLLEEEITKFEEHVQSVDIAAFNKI
# Chain of UniProt Q9BQI3 (Q9BQI3 whole entry, looked up): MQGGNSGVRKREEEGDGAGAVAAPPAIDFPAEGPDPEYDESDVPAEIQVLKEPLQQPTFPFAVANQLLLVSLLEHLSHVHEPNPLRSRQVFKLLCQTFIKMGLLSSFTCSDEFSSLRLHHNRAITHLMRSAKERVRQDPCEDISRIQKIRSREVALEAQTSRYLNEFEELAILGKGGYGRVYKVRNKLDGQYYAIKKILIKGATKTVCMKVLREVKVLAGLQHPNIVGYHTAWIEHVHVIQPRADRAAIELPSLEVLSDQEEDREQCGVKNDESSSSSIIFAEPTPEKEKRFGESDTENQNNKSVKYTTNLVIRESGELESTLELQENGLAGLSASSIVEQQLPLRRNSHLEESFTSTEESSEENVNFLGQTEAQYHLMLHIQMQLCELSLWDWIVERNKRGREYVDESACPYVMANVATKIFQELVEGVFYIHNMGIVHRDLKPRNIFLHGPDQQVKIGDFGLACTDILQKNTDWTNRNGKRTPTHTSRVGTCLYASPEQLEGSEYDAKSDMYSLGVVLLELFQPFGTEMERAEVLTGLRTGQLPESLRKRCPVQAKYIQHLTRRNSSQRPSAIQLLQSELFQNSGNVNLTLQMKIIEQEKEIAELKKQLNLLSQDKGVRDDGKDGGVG
# Chain of UniProt P50570 (P50570 whole entry, looked up): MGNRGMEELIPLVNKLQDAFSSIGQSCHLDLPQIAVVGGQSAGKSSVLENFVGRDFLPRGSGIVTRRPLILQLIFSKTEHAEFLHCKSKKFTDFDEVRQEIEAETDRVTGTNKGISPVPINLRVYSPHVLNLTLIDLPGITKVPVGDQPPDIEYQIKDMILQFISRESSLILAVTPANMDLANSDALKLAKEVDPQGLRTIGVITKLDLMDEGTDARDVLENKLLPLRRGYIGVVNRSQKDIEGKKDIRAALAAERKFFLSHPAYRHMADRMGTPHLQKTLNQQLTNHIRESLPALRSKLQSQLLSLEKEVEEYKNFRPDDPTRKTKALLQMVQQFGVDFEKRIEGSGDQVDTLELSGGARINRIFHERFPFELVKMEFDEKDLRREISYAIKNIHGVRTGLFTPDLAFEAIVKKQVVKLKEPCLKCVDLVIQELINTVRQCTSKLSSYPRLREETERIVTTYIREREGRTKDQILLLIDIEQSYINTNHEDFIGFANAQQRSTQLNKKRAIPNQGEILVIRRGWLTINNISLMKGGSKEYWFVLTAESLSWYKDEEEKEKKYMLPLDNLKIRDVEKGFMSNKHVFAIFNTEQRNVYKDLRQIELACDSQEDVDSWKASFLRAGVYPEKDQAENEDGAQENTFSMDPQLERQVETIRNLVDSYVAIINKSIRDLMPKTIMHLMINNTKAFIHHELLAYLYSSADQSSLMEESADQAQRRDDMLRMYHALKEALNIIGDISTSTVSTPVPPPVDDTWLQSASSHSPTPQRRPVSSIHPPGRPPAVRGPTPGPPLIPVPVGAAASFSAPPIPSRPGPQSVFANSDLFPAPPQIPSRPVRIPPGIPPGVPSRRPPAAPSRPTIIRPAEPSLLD
# Chain of UniProt Q8WV16 (Q8WV16 whole entry, looked up): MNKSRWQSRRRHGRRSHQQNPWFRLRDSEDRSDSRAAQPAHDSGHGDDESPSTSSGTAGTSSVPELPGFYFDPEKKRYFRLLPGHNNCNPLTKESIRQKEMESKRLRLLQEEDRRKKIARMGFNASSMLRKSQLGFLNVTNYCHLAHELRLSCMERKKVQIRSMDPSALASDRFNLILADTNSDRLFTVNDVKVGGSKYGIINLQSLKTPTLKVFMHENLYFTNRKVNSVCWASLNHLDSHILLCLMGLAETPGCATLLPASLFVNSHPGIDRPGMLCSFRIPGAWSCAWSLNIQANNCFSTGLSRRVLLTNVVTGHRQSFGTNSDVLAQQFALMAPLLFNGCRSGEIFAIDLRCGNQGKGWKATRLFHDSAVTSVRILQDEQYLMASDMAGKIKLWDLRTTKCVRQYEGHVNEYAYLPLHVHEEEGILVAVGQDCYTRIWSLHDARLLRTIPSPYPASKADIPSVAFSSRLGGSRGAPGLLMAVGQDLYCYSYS
# Chain of UniProt A1L3X0 (A1L3X0 whole entry, looked up): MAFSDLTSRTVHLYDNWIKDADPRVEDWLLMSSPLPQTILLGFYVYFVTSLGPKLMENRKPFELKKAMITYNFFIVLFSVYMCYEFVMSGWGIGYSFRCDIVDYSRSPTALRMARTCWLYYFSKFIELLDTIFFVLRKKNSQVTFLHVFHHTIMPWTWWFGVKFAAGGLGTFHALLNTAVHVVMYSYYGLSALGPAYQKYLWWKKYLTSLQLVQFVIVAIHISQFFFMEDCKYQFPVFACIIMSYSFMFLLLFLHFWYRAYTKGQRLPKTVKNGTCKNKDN
Target,log2 fold change [1],log2 fold change (volasertib),log2 fold change [2],log2 fold change (epoxomicin),log2 fold change [3],log2 fold change [4],log2 fold change [5],log2 fold change (rosiglitazone),log2 fold change [6],log2 fold change [7],log2 fold change (saracatinib),log2 fold change (sotrastaurin),log2 fold change (alvocidib),log2 fold change (Tubastatin A),log2 fold change [8],log2 fold change (defactinib),log2 fold change (rucaparib),log2 fold change [9],log2 fold change (encorafenib),log2 fold change [10]
CYP51A1 (UniProt Q16850),0.019,0.132,0.052,-0.061,0.058,0.015,0.015,-0.056,0.072,-0.331 (active),-0.072,-0.029,0.027,-0.024,0.065,0,0.162,0.212,0.029,-0.135
ELF1 (UniProt P32519),0.116,-0.516,0.185,0.117,-0.161,,,,0.027,,0.02,-0.027,-0.101,0.075,0.013,,-0.301,-0.03,0.018,
ENTR1 (UniProt Q96C92),,0.167,,,-0.03,,-0.107,,0.183,,-0.131,,,,-0.03,0.022,,-0.039,,-0.486 (active)
EZH2 isoform 2 (UniProt Q15910),,-0.259,,0.131,-0.173,,0.022,0.243,0.155,,-0.043,0.001,-0.18,0.119,0.011,-0.207,,0.217,,-0.302
DBNL (UniProt Q9UJU6),,,,,,,,,,,,,-0.142,,,,,,,
FAM160A2 isoform 2 (UniProt Q8N612),-0.074,,-0.048,-0.177,,0.06,0.052,-0.046,0.287,-0.258,-0.066,,-0.016,-0.17,,-0.002,-0.085,-0.064,-0.168,0.128
DENND1A isoform 6 (UniProt Q8TEH3),,-0.856 (active),,,,,0.112,-0.041,,,,,,-0.018,,-0.081,,,,-0.024
EIF3J isoform 2 (UniProt O75822),,0.031,-0.079,0.025,0.03,,0.076,-0.038,0.133,,0.035,0.075,,-0.082,-0.021,-0.085,,-0.04,,-0.008
EEF1D isoform 3 (UniProt P29692),,,,,-0.067,,,,,,,,,0.147,-0.03,,,,,
EIF2AK1 (UniProt Q9BQI3),,-0.142,,0.13,0.001,0.034,-0.121,-0.025,0.006,-0.082,0.073,0.095,0.072,0.128,0.002,-0.008,,-0.09,,0.04
EDEM2 (UniProt Q9BV94),,-0.159,-0.035,-0.006,0.033,-0.087,-0.001,-0.077,-0.003,0.161,-0.23,-0.05,-0.028,0.022,-0.016,0.036,,0.079,,0.105
DNM2 isoform 4 (UniProt P50570),0.026,,-0.125,0.241,0.017,-0.01,,0.038,0.027,-0.252,-0.126,-0.024,-0.072,,-0.088,,-0.268,-0.235,0.107,
F2RL3 (UniProt Q96RI0),,0.076,,,0.074,,0.012,,-0.002,,0.04,,0.004,0.082,-0.051,0.009,,0.005,,0.008
ELOVL7 (UniProt A1L3X0),,,,0.007,-0.016,,,,0.047,,-0.018,,-0.101,-0.002,-0.112,,,-0.093,,
DCAF4 (UniProt Q8WV16),0.03,,-0.075,0.041,,0.147,,,0.128,-0.086,-0.097,0.027,,,,,-0.346,0.193,0.103,
DDX27 (UniProt Q96GQ7),-0.033,,0.1,-0.184,-0.084,0.116,-0.009,,0.162,0.241,-0.104,-0.088,0.209,0.09,-0.035,0.651,0.255,-0.017,0.124,0.057
ELMO1 (UniProt Q92556),,,-0.089,-0.109,0.046,,0.031,0.076,-0.078,,0.051,0.046,,,-0.074,-0.045,,0.041,,-0.222
EIF4G1 (UniProt Q04637),,,,,,0.062,0,,0.224,-0.552 (active),-0.112,,0.047,0.006,,-0.08,,-0.017,,0.014
